Test results reported in PubChem BioAssay AID1159580 (chemical genetic matrix, 2015).
Screen size: about 5,500 compounds; about 2,000 (36%) were called active. Another 18% or so got no clear call; they are omitted. No stated cut-off is given here; in the data, active means normalized growth mostly below about 0.91 (no sharp cut-off); inconclusive means no clear call, values can overlap the other calls; inactive means mostly above about 0.92. The list shows a part of the results.

Test: chemical genetic growth profiling, strain panel (AID 1159580);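 further: tested at 20 µM; growth read once vehicle control cultures reached saturation at 30 °C; 1 = growth at the plate median or of vehicle wells; lower values mean less growth of the strain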
Details: S. cerevisiae deletion strains, growth OD

Measured: normalized growth

NC(=O)C(c1ccccc1)(c1ccccc1)C1CCN(CCc2ccc3c(c2)CCO3)C1 (stereo not given)
inactive: locus YAL021C, strain ccr4, hits give low values 1.01 | locus YAL026C, strain drs2, hits give low values 1.02 | locus YAL030W, strain snc1, hits give low values 1.03 | locus YBL061C, strain skt5, hits give low values 1.01 | locus YBR009C, strain hhf1, hits give low values 1.04 | locus YBR023C, strain chs3, hits give low values 1.02 | locus YBR171W, strain sec66, hits give low values 1.04 | locus YBR231C, strain swc5, hits give low values 0.976 | locus YBR279W, strain paf1, hits give low values 1.02 | locus YCL011C, strain gbp2, hits give low values 1.03 | locus YCL016C, strain dcc1, hits give low values 1.03 | locus YCL061C, strain MRC1, hits give low values 1.02 | locus YCL069W, strain vba3, hits give low values 1.02 | locus YCR088W, strain abp1, hits give low values 1.02 | locus YDL005C, strain med2, hits give low values 1.02 | locus YDL040C, strain nat1, hits give low values 1.03 | locus YDR001C, strain nth1, hits give low values 1.02 | locus YDR069C, strain doa4, hits give low values 1.04 | locus YDR137W, strain rgp1, hits give low values 1.1 | locus YDR159W, strain sac3, hits give low values 1.03 | locus YDR195W, strain ref2 1.04 | locus YDR297W, strain sur2, hits give low values 1.02 | locus YDR334W, strain swr1, hits give low values 1.03 | locus YDR335W, strain msn5, hits give low values 1.01 | locus YDR392W, strain spt3, hits give low values 0.996 | locus YEL003W, strain gim4, hits give low values 1.03 | locus YEL037C, strain rad23, hits give low values 1.02 | locus YEL061C, strain CIN8 (second series), hits give low values 1.01 | locus YER015W, strain faa2, hits give low values 1.02 | locus YER016W, strain bim1, hits give low values 1.04 | locus YER111C, strain swi4, hits give low values 1.02 | locus YER155C, strain BEM2 (second series), hits give low values 1.04 | locus YFR010W, strain ubp6, hits give low values 1.02 | locus YGL167C, strain pmr1, hits give low values 1.02 | locus YGL173C, strain kem1, hits give low values 1.02 | locus YGL227W, strain vid30, hits give low values 1.01 | locus YGL240W, strain doc1, hits give low values 1.01 | locus YGL253W, strain hxk2, hits give low values 1.02 | locus YHR013C, strain ard1, hits give low values 1.01 | locus YHR027C, strain rpn1, hits give low values 1.03 | locus YHR030C, strain SLT2, hits give low values 1.05 | locus YHR079C, strain IRE1, hits give low values 1.05 | locus YHR142W, strain chs7, hits give low values 1 | locus YJL092W, strain hpr5, hits give low values 1.01 | locus YJL095W, strain BCK1 (second series), hits give low values 1.03 | locus YJL095W, strain BCK1, hits give low values 0.986 | locus YJL115W, strain asf1, hits give low values 1.02 | locus YJL129C, strain trk1, hits give low values 0.999 | locus YJL154C, strain vps35, hits give low values 1.03 | locus YJL164C, strain tpk1, hits give low values 1.04 | locus YJL166W, strain qcr8, hits give low values 1.03 | locus YJL187C, strain SWE1, hits give low values 1.02 | locus YJR066W, strain TOR1, hits give low values 0.997 | locus YKL160W, strain elf1, hits give low values 1.02 | locus YKR026C, strain gcn3, hits give low values 1.02 | locus YKR091W, strain srl3, hits give low values 1.02 | locus YLL001W, strain dnm1, hits give low values 1.03 | locus YLL026W, hits give low values 1.02 | locus YLL041C, strain sdh2, hits give low values 1.03 | locus YLR027C, strain aat2, hits give low values 1.03 | locus YLR113W, strain HOG1, hits give low values 1.01 | locus YLR221C, strain rsa3, hits give low values 1.02 | locus YLR258W, strain gsy2, hits give low values 1.04 | locus YLR262C, strain YPT6 (second series), hits give low values 1.08 | locus YLR320W, strain mms22, hits give low values 1.01 | locus YLR342W, strain FKS1, hits give low values 1.02 | locus YLR357W, strain rsc2, hits give low values 0.966 | locus YLR370C, strain arc18, hits give low values 1.01 | locus YLR384C, strain iki3, hits give low values 1.03 | locus YML120C, strain ndi1, hits give low values 1.01 | locus YMR058W, strain fet3, hits give low values 1.02 | locus YMR125W, strain sto1, hits give low values 1.01 | locus YMR129W, hits give low values 1.02 | locus YMR205C, strain PFK2, hits give low values 1.03 | locus YMR231W, strain pep5, hits give low values 1.02 | locus YNL071W, strain lat1, hits give low values 1.01 | locus YNL183C, strain NPR1, hits give low values 0.997 | locus YNL209W, strain ssb2, hits give low values 1.02 | locus YNL248C, strain rpa49, hits give low values 1.03 | locus YNL322C, strain KRE1 (second series), hits give low values 1.04 | locus YNR049C, strain mso1, hits give low values 1.02 | locus YOR001W, strain rrp6, hits give low values 1.03 | locus YOR070C, strain gyp1, hits give low values 1.03 | locus YOR080W, strain dia2, hits give low values 1.01 | locus YOR083W, strain WHI5, hits give low values 1 | locus YOR106W, strain vam3, hits give low values 1.01 | locus YOR231W, strain MKK1, hits give low values 1.04 | locus YOR265W, strain rbl2, hits give low values 1.05 | locus YOR270C, strain vph1, hits give low values 1.02 | locus YOR290C, strain snf2, hits give low values 1.08 | locus YPL051W, strain arl3, hits give low values 1.04 | locus YPL078C, strain atp4, hits give low values 1.01 | locus YPL106C, strain sse1, hits give low values 1.05 | locus YPL240C, strain hsp82, hits give low values 1.03 | locus YPL256C, strain CLN2, hits give low values 1.06
